A number with no mark means an inactive call.
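Further: TDF is a line of transformed human dermal fibroblasts of mesenchymal origin.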

For this assay, the system named is HCC1569. Briefly: H1.0 immunofluorescence intensity relative to DMSO (% of DMSO); higher = stronger H1.0 induction, active = 140 or more. The following applies: concentration: 10 µM; 24 h. The method in brief: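 Cell number or H1.0 nuclear intensity appears as percent of the plate control, based on the median of replicates. Measurements came from HCC1569 and TDF cells exposed in triplicate to compounds at 10 µM for 24 h at 37 °C, then imaged in six fields per well at ×10. Positional effects were smoothed out of HCC1569 values.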
Turning to `O=C1NCN(c2ccccc2)C12CCN(CCCC(c1ccc(F)cc1)c1ccc(F)cc1)CC2` [Fluspirilene], the H1.0 immunofluorescence intensity was 126.
Then `Cc1[nH]c2ccccc2c1CCNC(=O)c1cccs1` [N-[2-(2-methyl-1H-indol-3-yl)ethyl]-2-thiophenecarboxamide], with 92.8.
The same measure for `Cl.c1ccc2c(CC3=NCCN3)cccc2c1` [Naphazoline hydrochloride]: 90.2.
Then `CC1OC(OC2C(Oc3cc(O)c4c(c3)OC(c3ccc(O)cc3)CC4=O)OC(CO)C(O)C2O)C(O)C(O)C1O` (stereo not given) [Naringin], with 86.1; and `O=c1[nH]c2ccccc2n1CCN1CCN(c2cccc(C(F)(F)F)c2)CC1`, with 101.
On to `CSc1ccc(/C=C2/C(C)=C(CC(=O)O)c3cc(F)ccc32)cc1`, for which the H1.0 immunofluorescence intensity was 102.
Take `CS(=O)(=O)O.NC(=NC(=O)c1nc(Cl)c(N)nc1N)Nc1ccccc1` [Phenamil methanesulfonate]: the H1.0 immunofluorescence intensity was 96.1.
In the case of `CC(C(=O)O)c1ccc(CC2CCCC2=O)cc1` (stereo not given) [loxoprofen], the H1.0 immunofluorescence intensity is 92.6.
Regarding `CSc1cccc(Nc2ncc3cc(-c4c(Cl)cccc4Cl)c(=O)n(C)c3n2)c1`, the H1.0 immunofluorescence intensity was 150 (active).
In the case of `CCCCCCCCCCCCC(=O)O` [Tridecanoic acid], the H1.0 immunofluorescence intensity was 101.
With `Cn1cc[nH]c1=S` [Methimazole], the H1.0 immunofluorescence intensity was 102.
Then `COC1=C2CC(C)=c3c(C(C)=O)c(OC)c(O)c4c3c2c2c(cc(OC)c3c(OC)cc(O)c4c32)C(=O)C1=O` [Hypocrellin B], with 93.7; and `Cl.Cl.Nc1nccc(-c2c(-c3ccc(F)cc3)ncn2C2CCCCC2)n1`, with 130.
In the case of `CN(C)c1ccc(O)c2c1CC1CC3C(N(C)C)C(=O)C(C(N)=O)=C(O)C3(O)C(=O)C1=C2O` (stereo not given) [Minocycline], the H1.0 immunofluorescence intensity is 88.6.
Turning to `CCCN(CCc1ccccc1)C1CCc2c(O)cccc2C1` (stereo not given) [2-(N-Phenethyl-N-propyl)amino-5-hydroxytetralin], the H1.0 immunofluorescence intensity is 106.
For the compound `CCCCCCCCC=CCCCCCCCC(=O)OCC(O)COP(=O)(O)O` (stereo not given) [Lysophosphatidic acid], the H1.0 immunofluorescence intensity was 105.
Take `CCCCCCCCCCCCCCCC(=O)NCCc1ccc(O)c(O)c1` [Palmitoyl dopamine]: the H1.0 immunofluorescence intensity was 105.
Turning to `O=C(O)C1CCCNC1C(=O)O` (mixture of isomers), the H1.0 immunofluorescence intensity is 96.7.
In the case of `CCCCCC(O)C=CC1C(O)CC(O)C1CC=CCCCC(=O)O` (stereo not given) [Prostaglandin F2a], the H1.0 immunofluorescence intensity was 112.
With `CN1CCN(C2=Nc3ccccc3Sc3ccc(Cl)cc32)CC1` [Clothiapine], the H1.0 immunofluorescence intensity was 110.
On to `O=C(O)CP(=O)(O)O` [Phosphonoacetic acid], for which the H1.0 immunofluorescence intensity is 96.9.
On to `Cc1cc(Nc2cc(N3CCN(C)CC3)nc(Sc3ccc(NC(=O)C4CC4)cc3)n2)n[nH]1` [Tozasertib], for which the H1.0 immunofluorescence intensity is 156 (active).
Turning to `CCCCCC=CCC=CCC=CC=CC(O)CCCC(=O)O` (stereo not given), the H1.0 immunofluorescence intensity is 105.
As to `CCCCCC=CCC=CC=CC=CC(SCC(NC(C)=O)C(=O)O)C(O)CCCC(=O)O` (stereo not given) [N-Acetyl-leukotriene E4], the H1.0 immunofluorescence intensity was 100.
Consider `O=C1c2ccccc2-c2n[nH]c3cccc1c23` [JNK Inhibitor II], for which the H1.0 immunofluorescence intensity was 144 (active).
The same measure for `CCC(C)C(=O)OC1CCC=C2C=CC(C)C(CCC3CC(O)CC(=O)O3)C21` (stereo not given) [Mevastatin]: 95; for `Cl.O=C(c1ccc(OCCN2CCCCC2)cc1)c1c(-c2ccc(O)cc2)sc2cc(O)ccc12` [Raloxifene hydrochloride]: 121; for `O=c1c(O)c(-c2cc(O)c(O)c(O)c2)oc2cc(O)ccc12` [Robinetine]: 90.7.
The same measure for `CCCCCCCCc1ccc(CCC(N)(CO)CO)cc1.Cl`: 173 (active).
Then `CCCN(CCC)C(=O)C(CCC(=O)O)NC(=O)c1ccccc1` (stereo not given) [Proglumide], with 88.
`CN1CCN(c2c(F)cc3c(=O)c(C(=O)O)cn4c3c2SCC4)CC1` [Rufloxacin]: the H1.0 immunofluorescence intensity was 95.2.
The same measure for `OCCn1cc(-c2cnc3nnn(Cc4ccc5ncccc5c4)c3n2)cn1`: 99.8.
Turning to `CCc1nn(CCCN2CCN(c3cccc(Cl)c3)CC2)c(=O)n1CCOc1ccccc1`, the H1.0 immunofluorescence intensity is 122.
Regarding `CC1CNc2c(cccc2S(=O)(=O)NC(CCCN=C(N)N)C(=O)N2CCC(C)CC2C(=O)O)C1` (stereo not given) [Argatroban], the H1.0 immunofluorescence intensity is 112.
Regarding `CN(C)C(=O)COC(=O)Cc1ccc(OC(=O)c2ccc(N=C(N)N)cc2)cc1.CS(=O)(=O)O`, the H1.0 immunofluorescence intensity was 98.5.
With `Cc1cc2cc3c(C)cc(=O)oc3c(C)c2o1` [4,5',8-Trimethylpsoralen], the H1.0 immunofluorescence intensity is 87.5.
As to `OC1C=C2CCN3Cc4cc5c(cc4C(C1O)C23)OCO5` (stereo not given) [Lycorine], the H1.0 immunofluorescence intensity was 180 (active).
Consider `CCC1(O)CC(OC2CC(N(C)C)C(OC3CC(O)C(OC4CCC(=O)C(C)O4)C(C)O3)C(C)O2)c2c(cc3c(c2O)C(=O)c2c(O)cccc2C3=O)C1C(=O)OC` (stereo not given) [Aclarubicin], for which the H1.0 immunofluorescence intensity was 210 (active).
Consider `O=C1CCC(N2C(=O)c3ccccc3C2=O)C(=O)N1` (racemic), for which the H1.0 immunofluorescence intensity was 99.3.
With `OCC(CO)(CO)NCC(O)Cn1c2ccc(Cl)cc2c2cc(Cl)ccc21` (stereo not given), the H1.0 immunofluorescence intensity was 168 (active).
